{"source": "the supplement of paper PMC11417369", "note": "± gives the standard deviation of the averaged measurements. Over roughly 25,000 sequences, “ln(normalized median fluorescence intensity)” has its median near 10; the highest 2% begin near 12. Shown is part of a subset that was picked to be rich in the highest values.", "data": [{"system": "PfAP2-G AP2 domain (GST-tagged)", "test": "gcPBM binding intensity (ln(normalized median fluorescence intensity)); higher = stronger DNA binding", "summary_of_the_method": "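Probes on an Agilent 4 × 180k array were primer-extended, double-stranded and 36 bp long, taken from intergenic genomic regions, with negative controls added. GST-tagged P. falciparum DNA-binding domains from E. coli, about 25 μg on average, were applied to the array for 1 h in 1× PBS containing 1% milk, 0.2 mg/ml BSA, 0.5% salmon testes DNA and 0.03% Triton X-100. Binding intensity, obtained after Alexa488 anti-GST antibody detection and a 488 nm scan, is the highest Masliner-normalised natural-log median intensity across replicate spots of either probe orientation.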", "values": [{"sequence": "TCTATAAAGGAATATACACACATATATATATATATA [CACACA_site410]", "gcPBM binding intensity (ln)": "9.9 ± 0.32"}, {"sequence": "AATAATATATTTAGGGGTACATAATAATATATTTTA [XGTACX_site8366]", "gcPBM binding intensity (ln)": "11.6 ± 1.1"}, {"sequence": "ATATTATTTTAAAGTACACACATATATTAAGATATA [CACACA_site5306]", "gcPBM binding intensity (ln)": "11.4 ± 1"}, {"sequence": "TAAAATAAAAAAGTAGTACACACTTCACGATATTTT [CACACA_site3896]", "gcPBM binding intensity (ln)": "11.6 ± 0.91"}, {"sequence": "AAATAAAAAAGTAGTACACACTTCACGATATTTTTT [CACACA_site6015]", "gcPBM binding intensity (ln)": "11.6 ± 1"}, {"sequence": "TTAAAAAAAAAAAAAAGTACACACTTATAAAATATT [XGTACX_site1630]", "gcPBM binding intensity (ln)": "11.6 ± 0.91"}, {"sequence": "TAAAAAAAAAAAAAAGTACACACTTATAAAATATTA [CACACA_site872]", "gcPBM binding intensity (ln)": "11.6 ± 1"}, {"sequence": "AAAAAAAAAAAAAAAAGTACATATATTATATATATA [XGTACX_site2983]", "gcPBM binding intensity (ln)": "11.3 ± 0.93"}, {"sequence": "AAAAAAGATATATAAACACACATATTTATATACACA [CACACA_site6866]", "gcPBM binding intensity (ln)": "9.66 ± 0.16"}, {"sequence": "AGATAAAAAAAGTACACACACACATATATTTATATA [CACACA_site7437]", "gcPBM binding intensity (ln)": "11.8 ± 1.2"}, {"sequence": "AAAAAAAAAAAAAGTACACACTTATAAAATATTATG [CACACA_site4639]", "gcPBM binding intensity (ln)": "11.6 ± 1.1"}, {"sequence": "AAAAAAAAAAAAAAAAGTACATATATATATTTATAT [XGTACX_site5893]", "gcPBM binding intensity (ln)": "11.7 ± 1"}, {"sequence": "GTAAAAAAAAAAAAAAGTACATTATACATATATTTA [XGTACX_site5447]", "gcPBM binding intensity (ln)": "11.3 ± 0.81"}, {"sequence": "ATAAAATAAAAAAGTAGTACACACTTCACGATATTT [XGTACX_site8289]", "gcPBM binding intensity (ln)": "11.5 ± 0.84"}, {"sequence": "AATGTAAAATATAAATGTACATATATATATATATAT [XGTACX_site5071]", "gcPBM binding intensity (ln)": "11 ± 0.45"}, {"sequence": "TATATATATATATATGTACACACATATATACCTTTC [CACACA_site8854]", "gcPBM binding intensity (ln)": "11.3 ± 0.71"}, {"sequence": "GAAAGAATAAAATAAACATGCAAATAAAACATAAAA [TGCATGCA_site471]", "gcPBM binding intensity (ln)": "9.81 ± 0.2"}, {"sequence": "AGCATAAACAATTTTTGAAAAAATATACACTCATAG [CACACA_negctrl_site890]", "gcPBM binding intensity (ln)": "9.935 ± 0.007"}, {"sequence": "AAAAAATATACATATTGTACATTTTTTATTAACACA [XGTACX_site6415]", "gcPBM binding intensity (ln)": "10.8 ± 0.49"}, {"sequence": "TAGTATTGTAAAAAAAAAAAAGAAAAAAAAAAAAAA [CACACA_negctrl_site977]", "gcPBM binding intensity (ln)": "9.68 ± 0.15"}, {"sequence": "TTAAGATGCATAAATACATGCAAAGTAAATAATTCT [TGCATGCA_site517]", "gcPBM binding intensity (ln)": "9.88 ± 0.014"}, {"sequence": "CATAAAAATGGATACACACACATAATATATATATAT [CACACA_site3619]", "gcPBM binding intensity (ln)": "10.2 ± 0.3"}, {"sequence": "TTACTTAAGAAACACACACACAAAAAAAAAAAAAAA [CACACA_site946]", "gcPBM binding intensity (ln)": "9.91 ± 0.54"}, {"sequence": "AGTTTAAATTAAATTACACACTACGAATAATATATT [CACACA_site7811]", "gcPBM binding intensity (ln)": "9.895 ± 0.007"}, {"sequence": "TATTCCAAAAATGTGTGTACATAAATACAATATTAT [XGTACX_site2653]", "gcPBM binding intensity (ln)": "11.4 ± 0.89"}, {"sequence": "AAAAAAAAAAAAAGTACACACATACAGATAAATATA [CACACA_site5067]", "gcPBM binding intensity (ln)": "11.6 ± 1"}, {"sequence": "TAAAAAAAAATAAAAAGTACATATATATATATATAT [XGTACX_site1155]", "gcPBM binding intensity (ln)": "11.1 ± 0.86"}, {"sequence": "ACAATATAGATTAAAAGTACAAATAGTAAATTATAT [XGTACX_site3165]", "gcPBM binding intensity (ln)": "11.2 ± 0.71"}, {"sequence": "AGATAAAAAAAGTACACACACACATATATATATATA [CACACA_site3072]", "gcPBM binding intensity (ln)": "11.6 ± 0.93"}, {"sequence": "AGATATATATTTTATTGTACACATTAAAGTATAAAA [XGTACX_site7194]", "gcPBM binding intensity (ln)": "11.5 ± 1.1"}, {"sequence": "AATAAATATATTAAAAGTACACAAATATTATTTAAT [XGTACX_site2482]", "gcPBM binding intensity (ln)": "11.4 ± 0.76"}, {"sequence": "AAAAAAAAAAAAAAAAGTACACAAATAGATTTATAT [XGTACX_site3727]", "gcPBM binding intensity (ln)": "11.6 ± 0.88"}, {"sequence": "ATAAATACATATAAAAGTACACACACACACATATAT [XGTACX_site1744]", "gcPBM binding intensity (ln)": "11.5 ± 0.93"}, {"sequence": "ATAAAAAAAAAAAAAAGTACACATATAAAAGTATTG [XGTACX_site8265]", "gcPBM binding intensity (ln)": "11.6 ± 0.91"}, {"sequence": "GAGATATAAAAGTGTACACATATTGTTATCCATATT [CACACA_site5441]", "gcPBM binding intensity (ln)": "11.8 ± 1"}, {"sequence": "GCCATAAAGATATATACACACATAAAAAAAAGTTAT [CACACA_site6674]", "gcPBM binding intensity (ln)": "10.1 ± 0.16"}, {"sequence": "TACATATAAAAGTACACACACACACCCATATATATA [CACACA_site941]", "gcPBM binding intensity (ln)": "11.6 ± 1.1"}, {"sequence": "ATATATTGAACATATTGTACATTTTGTTAATATTTT [XGTACX_site7622]", "gcPBM binding intensity (ln)": "10.7 ± 0.43"}, {"sequence": "TTATATTTATATATTTGTACGTATGTATATAATTCA [XGTACX_site2993]", "gcPBM binding intensity (ln)": "11.4 ± 0.97"}, {"sequence": "ATTGTTTTTTTTTCTTTGTGGAATGAATGAATATAT [XGTACX_negctrl_site603]", "gcPBM binding intensity (ln)": "10 ± 0.19"}, {"sequence": "TATATATATATATTGACACACATGTATTTCAATATT [CACACA_site2832]", "gcPBM binding intensity (ln)": "10.1 ± 0.21"}, {"sequence": "TATATATATATGTGCACACATAATAAAAAAAAAAAT [CACACA_site3831]", "gcPBM binding intensity (ln)": "10.6 ± 0.69"}, {"sequence": "AAAAAATTAATATTGACACACATTTTTAAGAATAAT [CACACA_site239]", "gcPBM binding intensity (ln)": "10.1 ± 0.16"}, {"sequence": "TATGTTTTTGAATGAGTGCATTAAAATAAAACATTT", "gcPBM binding intensity (ln)": "10.2 ± 0.27"}, {"sequence": "AAAAAAGAAAAAAGGACACACATAAATATACTCACG [CACACA_site2904]", "gcPBM binding intensity (ln)": "11.2 ± 0.91"}]}]}
